Experimental data reported in the supplement of paper PMC6555819.

Legend:
Assay in all cases: PBM binding z-score (relative to random genomic background probes); higher = stronger binding; sequences stand for … in GC…GCGATTGACAGCGTAGAATGAAGG
[1] = system: FXR:RXRa (NR concentration 270 nM, RXRa partner concentration 90 nM)
How it was run: (§1)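 Random background probes are the reference for binding z-scores. These scores derive from regression-normalized fluorescence on custom Agilent 4×180K protein-binding microarrays incubated 1 h with ligand-free nuclear receptor dimers. Binding was detected with antibodies against each partner (one per run).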

[2] = system: LXRa:RXRa (NR concentration 270 nM, RXRa partner concentration 90 nM)
How it was run: as §1

[3] = system: LXRa homodimer (NR concentration 270 nM)
How it was run: as §1

[4] = system: LXRb:RXRa (NR concentration 270 nM, RXRa partner concentration 90 nM)
How it was run: as §1

[5] = system: LXRb homodimer (NR concentration 270 nM)
How it was run: as §1

[6] = system: PPARa:RXRa (NR concentration 270 nM, RXRa partner concentration 90 nM)
How it was run: as §1

[7] = system: PPARg:RXRa (NR concentration 180 nM, RXRa partner concentration 90 nM)
How it was run: as §1

[8] = system: PPARg:RXRa 270nM:90nM, anti-RXR (NR concentration 270 nM, RXRa partner concentration 90 nM)
How it was run: as §1

[9] = system: PPARg:RXRa 30nM:10nM, anti-RXR (NR concentration 30 nM, RXRa partner concentration 10 nM)
How it was run: as §1

[10] = system: PPARg:RXRa 90nM:30nM, anti-RXR (NR concentration 90 nM, RXRa partner concentration 30 nM)
How it was run: as §1

[11] = system: PPARg:RXRa DBDmut IVT, anti-RXR (DBD mutation: RXRa K156A/R161A, NR concentration 270 nM, RXRa partner concentration 90 nM)
How it was run: as §1

[12] = system: PPARg:RXRa IVT, anti-PPARg (NR concentration 270 nM, RXRa partner concentration 90 nM)
How it was run: as §1

[13] = system: PPARg DBDmut:RXRa IVT, anti-PPARg (DBD mutation: PPARg1 K132A/R137A, NR concentration 270 nM, RXRa partner concentration 90 nM)
How it was run: as §1

[14] = system: PPARg DBDmut IVT, anti-PPARg (DBD mutation: PPARg1 K132A/R137A, NR concentration 270 nM)
How it was run: as §1

[15] = system: PPARg homodimer (NR concentration 180 nM)
How it was run: as §1

[16] = system: PXR:RXRa (NR concentration 270 nM, RXRa partner concentration 90 nM)
How it was run: as §1

[17] = system: PXR homodimer (NR concentration 270 nM)
How it was run: as §1

[18] = system: RARa:RXR (NR concentration 270 nM, RXRa partner concentration 90 nM)
How it was run: as §1

[19] = system: RARa homodimer (NR concentration 270 nM)
How it was run: as §1

[20] = system: RARb:RXRa (NR concentration 270 nM, RXRa partner concentration 90 nM)
How it was run: as §1

Sequence	PBM binding z-score [1]	PBM binding z-score [2]	PBM binding z-score [3]	PBM binding z-score [4]	PBM binding z-score [5]	PBM binding z-score [6]	PBM binding z-score [7]	PBM binding z-score [8]	PBM binding z-score [9]	PBM binding z-score [10]	PBM binding z-score [11]	PBM binding z-score [12]	PBM binding z-score [13]	PBM binding z-score [14]	PBM binding z-score [15]	PBM binding z-score [16]	PBM binding z-score [17]	PBM binding z-score [18]	PBM binding z-score [19]	PBM binding z-score [20]
TCGAGTAGGTTAATCGGGGCATTCAGCCAACATA	0.0036	0.53	-0.187	0.859	-0.245	1.72	0.726	1.54	1.04	1.31	3.25	3.08	0.341	-0.256	0.811	0.519	-0.134	0.933	-0.986	0.81
CGAACTAGGTCAGAACAGGACAATGAAGGATGAT	1.42	1.2	0.0697	0.618	-0.134	3.06	5.27	4.32	1.93	3.26	6.72	7.28	2.05	0.683	0.602	1.23	0.343	0.703	0.399	2.98
CAGCCTAGGTCAGGGCGAGTATAGGAGGAACGTT	1.8	0.876	-0.437	0.505	-1.08	2.07	1.03	1.29	0.157	0.783	1.68	1.54	-1.19	-1.55	0.665	0.305	-0.665	1.11	-0.626	3.19
AGAATGAGGTTATACGGAGATCAGGGAAGAAAGT	2.36	1.94	0.0841	1.7	0.0612	3.29	1.7	2.04	0.685	1.45	2.35	2.05	1.14	0.774	0.836	1.25	0.96	1.74	0.352	1.5
CCTAGCAGGCCAGGGTCACTCGAGCATTTCGCTT	2.22	1.62	-0.424	1.78	-0.991	2.98	0.557	1.6	-0.327	0.652	0.58	1.02	-0.592	-1.77	0.543	2.32	-0.255	3.1	-0.646	2.57
ATACCAAGGTGATCGTGAGGTCGTAGATACTAAC	1.57	1.07	0.236	0.929	-0.173	1.73	0.732	0.484	-0.23	-0.092	0.0521	1.54	0.536	0.745	0.811	2.2	0.811	2.21	0.262	1.33
CGTCCAAGGTCAGCAGGTCAGTGTAAGCGACGTG	5.5	4.05	0.506	3.05	-0.03	4.91	4.14	4.68	1.12	3.01	2.97	3.67	-0.32	-0.582	2.97	3.74	0.447	5.09	1.36	5.35
TTACCAAGGTGAAAGATCGTTGATGCACGCCTTG	0.552	0.392	-0.574	0.286	-0.696	2.36	2.97	3.92	2.25	3.77	1.56	2.99	0.596	0.116	0.393	0.0637	-0.296	0.393	-0.301	1.23
GCTATTAGTTGGAAGGGCAACCGAATGATTCTCG	-0.211	-0.165	0.178	-0.0403	-0.253	0.0818	0.375	0.723	-0.127	0.108	-0.166	-0.0839	-0.592	-0.456	0.324	-0.247	-0.0418	-0.059	0.846	1.06
ACTATTAGTTAAGACGAGGGCAACCGATAGGTTG	0.44	0.122	0.165	0.211	0.232	0.271	0.646	-0.109	-0.17	-0.186	-0.356	0.422	0.81	0.924	0.44	0.642	0.645	0.641	1.02	0.967
GGAACGAGGGCAAAGTTGATAACATCTGTCGACG	1.57	1.1	-0.134	1.12	-0.18	4.13	7.22	7.08	6.1	7.67	3.83	4.15	0.399	0.51	1.5	1.23	0.336	1.49	0.102	2.25
ATATGTAGGTTGGCTGGGGTCATTCAGACTAGGC	4.06	3.56	2.01	4.28	2.04	4.46	2.66	3.18	0.972	1.89	2.56	2.75	1.35	1.7	2.57	5.98	4.44	5.69	0.758	2.62
CCGACTGGGGCCAGGTTACCATAACGCACAGCCA	0.0157	-0.087	-0.139	0.152	-0.749	0.188	0.629	0.301	-0.675	-0.256	-0.238	-0.22	-1.52	-1.47	0.249	-0.136	-0.0661	0.176	-0.0137	0.996
GATACAGGGTCATGGCCAGAGTACGCGTATTGAT	6.5	4.72	-0.00415	3.79	-0.283	5.65	6.02	6.38	2.73	4.67	3.28	4.13	0.893	-0.182	1.88	4.2	-0.295	5.43	0.00513	4.31
CGAACGGGGGCATGAGTTGATAGCAAATGCCGAT	3.26	2.81	0.42	4.42	6.73	3.99	2.63	4.68	2.82	3.84	3.7	5.31	8.66	10	2.78	3.06	1.34	2.78	0.977	2.79
